Assay outcomes (PubChem)
FBPA Giardia inh: qHTS Assay for Inhibitors of Fructose-1,6-bisphosphate Aldolase from Giardia Lamblia. A8B2U2. purified Giardia FBPA. Potency, µM (top dose mostly 59.6 µM), usual class: inhibitors. 0.71% of 290,000 active; note: nearly all actives have a fitted effect of over 55% in size
Target sequence (A8B2U2 whole entry, looked up): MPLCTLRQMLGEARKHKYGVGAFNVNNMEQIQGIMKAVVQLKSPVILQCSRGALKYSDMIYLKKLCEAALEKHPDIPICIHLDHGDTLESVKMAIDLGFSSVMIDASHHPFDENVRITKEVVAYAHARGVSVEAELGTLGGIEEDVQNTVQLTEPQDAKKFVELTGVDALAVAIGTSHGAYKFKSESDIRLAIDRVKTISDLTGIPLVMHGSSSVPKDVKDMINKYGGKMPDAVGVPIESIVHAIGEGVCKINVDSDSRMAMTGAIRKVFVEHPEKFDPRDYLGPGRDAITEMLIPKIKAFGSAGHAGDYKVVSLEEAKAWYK
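40 nM FBPA preincubated 10 min at RT with compound (up to 57.5 uM final), then substrate plus GAPDH/TPI/NAD/arsenate coupling and diaphorase/resazurin added. Fluorescence read after 20 min at RT, 525/598 nm.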
HCMV antiviral: qHTS Assay for inhibitors of the human cytomegalovirus (HCMV) | HFF cells, HCMV-luciferase reporter, 72 h; stronger effect = lower value | activity change, negative = inhibition, % at 57.5 µM | 4.5% of 410,000 active | AID 1259415, 2018; in the data active = activity change below about -60%; inconclusive = no clear call, values can overlap the other calls; inactive = above about -39%
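Compounds were evaluated in HFFs infected with an HCMV luciferase reporter virus (MOI 1 PFU/cell). Luciferase in lysates collected 72 h post infection served as the replication measure.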
Sm TGR block: qHTS Assay for the Inhibitors of Schistosoma Mansoni Peroxiredoxins; purified TGR, DTNB reduction, TNB absorbance 405 nm; Potency, µM (series often up to 114 µM), usual class: inhibitors; 3% of 360,000 active; Schistosoma mansoni thioredoxin glutathione reductase (TGR), Q962Y6; note: nearly all actives have a fitted effect of over 60% in size
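TGR 20 nM + NADPH 100 uM (dispensed conc.), cpd preinc 15 min RT; start with NADPH (500 uM addition) then DTNB (15 mM addition). Kinetic TNB absorbance, 405 nm filter. Four-parameter Hill fit across titration.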
TbPYK inhibitor: qHTS of Trypanosoma Brucei Inhibitors; Potency, µM (series often up to 76.8 µM), usual class: inhibitors; TbPYK enzyme, Kinase-Glo Plus ATP luminescence, 45 min; 0.12% of 410,000 active; pyruvate kinase (Trypanosoma brucei), Q57TT1; AID 624173, 2012; note: nearly all actives have a fitted effect of over 50% in size
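Activity of T. brucei pyruvate kinase was followed by Kinase-Glo Plus luminescence after the enzyme reacted 45 min at room temperature with 130 uM ADP (final) and substrate. Test compounds were added before ADP at multiple concentrations.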
FMDV inh: High Throughput Screening for Foot and Mouth Disease Virus Antivirals; FMDV antiviral cell-based qHTS; Potency, µM (series often up to 57.9 µM), actives largely listed as inhibitors; 1.2% of 410,000 active; AID 1159524, 2015; calls by dose curve; tested in HEK293T cells; note: read-out not given here; nearly all actives have a fitted effect of over 45% in size
RE007 growth inh: qHTS Assay for Inhibitors of the HIV-1 protein Vpr; S. pombe RE007 Vpr strain, BacTiter-Glo ATP luminescence, 24 h; Potency, µM (series often up to 92.2 µM), hits mostly inhibitors; 0.21% of 360,000 active; active = well fitted falling curve with a large enough effect; inconclusive = small, poorly fitted or top-dose-only effect; inactive = no such curve, though single readings can be large or run the other way; note: nearly all actives have a fitted effect of over 50% in size
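Fission yeast strain RE007, carrying one chromosomally integrated HIV-1 vpr copy, was seeded at OD 0.01 in PMG+AL medium with 23 nL pinned compound. After 24 h at 30 °C and 99% humidity, viability was read by BacTiter-Glo luminescence.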
Large screens that a line does not name were inactive. Compounds with a hit are over-represented: about 7.7% of the library has one in this group of screens. Unless noted, calls come from the whole dose curve; as a rule, active = well fitted curve in the direction sought with a large enough effect; inconclusive = small, poorly fitted or top-dose-only effect, or another doubt; inactive = no such curve, though single readings can be large; an effect the other way counts as inactive or inconclusive.

Cc1cnc(CNc2cc(-c3ccc(N(C)C)cc3)ncn2)cn1	none (no result: HCMV antiviral, Sm TGR block, TbPYK inhibitor, RE007 growth inh)
CC(C)C[C@H]1COc2cc(NCCO)ccc2S(=O)(=O)N1	none (no result: FBPA Giardia inh, Sm TGR block, TbPYK inhibitor, FMDV inh, RE007 growth inh)
COc1ccc(CC(=O)NCCc2csc(-c3cccc(C)c3)n2)cc1	none (no result: FBPA Giardia inh, RE007 growth inh)
CC(C)C[C@H]1C(=O)N2CCC[C@H]2[C@]2(O)O[C@](NC(=O)[C@@H]3C=C4c5cccc6[nH]c(Br)c(c56)C[C@H]4N(C)C3)(C(C)C)C(=O)N12	none (no result: HCMV antiviral, Sm TGR block, TbPYK inhibitor, FMDV inh, RE007 growth inh)
Cc1cccc(-n2c(O)c(C=Nc3ccccc3O)c3ccccc3c2=O)n1	HCMV antiviral -64
O=C(/C=C/c1ccc(Br)cc1)NC(=S)N1C[C@H]2C[C@H](C1)c1cccc(=O)n1C2	FBPA Giardia inh inconclusive
O=C(NC1(C(F)(F)F)N=C(c2ccccc2)N(C2CCCCC2)C1=O)c1ccc(F)cc1 (centres undefined)	none (no result: FBPA Giardia inh, RE007 growth inh)
CCOC(=O)c1ccc(N2C(=O)c3n[nH]c(-c4ccco4)c3C2c2cccc([N+](=O)[O-])c2)cc1 (centres undefined)	FMDV inh 35µM
COc1cc2cc(C(c3nnnn3Cc3ccc(F)cc3)N3CCCCCC3)c(=O)[nH]c2cc1OC (centres undefined)	Sm TGR block inconclusive, TbPYK inhibitor inconclusive
COc1ccc(-n2c(CCNC(=O)c3ccc(-c4cccc(F)c4)cc3)nnc2SC)cc1	none (no result: FBPA Giardia inh, HCMV antiviral, Sm TGR block, TbPYK inhibitor, RE007 growth inh)
O=c1[nH]c2ccccc2n1C1CCN(C(c2nnnn2Cc2ccccc2)C2CC2)CC1 (centres undefined)	HCMV antiviral inconclusive (no result: FBPA Giardia inh, Sm TGR block)
CCCC(c1nnnn1Cc1ccc(OC)cc1)N1CCN(c2ccccc2OC)CC1 (centres undefined)	FMDV inh 35µM
O=C(COC(=O)C1CC1)Nc1ccc2c(c1)OCO2	HCMV antiviral -98
CSCCC(c1nnnn1Cc1ccccc1)N1CCC(n2c(=O)[nH]c3ccccc32)CC1 (centres undefined)	HCMV antiviral -90 (no result: FBPA Giardia inh, Sm TGR block)
Cc1ccc(-c2cc(-c3ccc(F)cc3)nc(N)c2C#N)o1	FBPA Giardia inh inconclusive, Sm TGR block 5.6µM, FMDV inh inconclusive
Cc1ccc(NC(=S)NNC(=O)c2c([N+](=O)[O-])c(C)nn2C)cc1	none
O=C(NCCCN1CCOCC1)c1cc(-c2ccc(Cl)c(Cl)c2)on1	none
O=C(NC(=S)NNS(=O)(=O)c1ccccc1)c1cccnc1	Sm TGR block 8.9µM
Cc1ccc([N+](=O)[O-])cc1N=Nc1c(C)[nH]n(C(N)=S)c1=O	none
CCC1CN(CC(=O)N(C)Cc2nc3ccccc3[nH]2)Cc2cc(OC)ccc2O1 (centres undefined)	none (no result: FBPA Giardia inh, HCMV antiviral, Sm TGR block, TbPYK inhibitor, RE007 growth inh)
CCn1c(C(=O)Nc2ccc(C)cc2C)cc2sc(Cl)cc21	none (no result: FBPA Giardia inh, RE007 growth inh)
Cc1ccc(-c2cc(C(=O)NCCCN3CCOCC3)c3ccccc3n2)cc1C	HCMV antiviral -92
Cc1ccc(-c2cc(-c3ccccc3)c(C#N)c(N)n2)o1	FBPA Giardia inh inconclusive, HCMV antiviral inconclusive, Sm TGR block 3.5µM, TbPYK inhibitor inconclusive, RE007 growth inh inconclusive
CC1CC(C)CN(S(=O)(=O)c2ccc3c(c2)oc(=O)n3CC(=O)N(C)Cc2ccccc2)C1 (centres undefined)	HCMV antiviral -79
Cc1cc(C)cc(NC(=O)N2CCC(CN3CCCCCC3)CC2)c1	none (no result: FBPA Giardia inh, RE007 growth inh)
CC(C)[C@H](NC(=O)OC(C)(C)C)[C@@H](O)CC(=O)OC(C)(C)C	none (no result: HCMV antiviral, Sm TGR block, TbPYK inhibitor, FMDV inh, RE007 growth inh)
COc1ccc(CNC(=O)c2ccc(-c3nc(CSc4ccccc4)c(C)o3)cc2)c(OC)c1	none (no result: FBPA Giardia inh, RE007 growth inh)
O=C(NC(=S)NNS(=O)(=O)c1ccccc1)c1ccc([N+](=O)[O-])cc1	FBPA Giardia inh inconclusive, Sm TGR block 20µM, RE007 growth inh inconclusive
Cc1ccccc1-[n+]1c(-c2ccccc2)cc(-c2ccccc2)cc1-c1ccccc1	HCMV antiviral -96, FMDV inh 10µM (no result: FBPA Giardia inh)
COc1cc(OC)c(OC)cc1/C=C1\CCC/C(=C\c2cc(OC)c(OC)cc2OC)C1=O	HCMV antiviral -90, FMDV inh inconclusive
COc1cccc(C2=Nn3c(nnc3-c3ccc(OC)cc3OC)SC2)c1	none (no result: HCMV antiviral, Sm TGR block, TbPYK inhibitor, FMDV inh, RE007 growth inh)
